From PubChem BioAssay (NCATS) come the findings set out here.

Each structure is given as a SMILES string. Inconclusive results are not listed. Active and inactive are the calls of the source. Unless noted, calls follow the shape of the dose curve; as a rule, active = well fitted curve in the direction sought with a large enough effect; inconclusive = small, poorly fitted or top-dose-only effect, or another doubt; inactive = no such curve, though single readings can be large; an effect the other way counts as inactive or inconclusive.

The target of assay [1] is Cytochrome P450 3A4 (Homo sapiens) (UniProt P08684). Kind of assay: qHTS Assay for Inhibitors and Substrates of Cytochrome P450 3A4 (AID 884). Also: % is scaled to controls: 0 for no effect and ±100 for the full control effect; nearly all actives have a fitted effect of over 50% in size. The essentials: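 20 nM human CYP3A4 with 25 uM Luciferin-PPXE (at KM) in 200 mM KPO4, preincubated 10 min with compound; NADPH regeneration started a 60 min RT reaction. Luciferin detected by luminescence, normalized to 57 uM ketoconazole as full inhibition.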
Sequence of Cytochrome P450 3A4 (Homo sapiens) (P08684 whole entry, looked up): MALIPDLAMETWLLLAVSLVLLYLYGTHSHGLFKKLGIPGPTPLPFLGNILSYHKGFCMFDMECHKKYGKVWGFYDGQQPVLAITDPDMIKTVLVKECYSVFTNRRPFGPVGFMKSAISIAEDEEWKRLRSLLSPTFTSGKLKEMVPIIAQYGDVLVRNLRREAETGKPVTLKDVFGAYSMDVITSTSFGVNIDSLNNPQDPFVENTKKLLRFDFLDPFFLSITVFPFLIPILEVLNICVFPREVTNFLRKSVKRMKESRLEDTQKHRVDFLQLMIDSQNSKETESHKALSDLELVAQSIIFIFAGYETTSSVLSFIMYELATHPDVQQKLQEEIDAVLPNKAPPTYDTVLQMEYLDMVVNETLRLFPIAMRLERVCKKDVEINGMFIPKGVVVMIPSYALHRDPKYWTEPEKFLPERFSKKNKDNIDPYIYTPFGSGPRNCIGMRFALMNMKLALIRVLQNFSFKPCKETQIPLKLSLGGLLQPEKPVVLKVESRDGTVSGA

Assay [2] can be described thus: Confirmation and Secondary Assay for Modulators of Hemoglobin Beta Chain Splicing at IVS2 654 locus (AID 910).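 Also: per-well total GFP intensity by laser scanning cytometry after 2-day treatment; % of control where 0% means no effect.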 In short, it runs like this:
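HeLa cells stably carrying EGFP interrupted by mutant beta-globin IVS2-654 intron (CMV-driven) were treated with compound for 2 days at 37C; corrected splicing was scored as total peak GFP intensity per well (488 nm excitation, 500-520 nm emission).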

Assay [3] in a line: Confirmation and Secondary Assay for Modulators of Hemoglobin Beta Chain Splicing at IVS2 705 locus (AID 930).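 Also: HeLa cells stably expressing the EGFP-705 splicing reporter; GFP fluorescence per well restored by corrected splicing of the IVS2-705 intron in EGFP; % of control where 0% means no effect.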 In short, it runs like this:
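Per-well GFP, captured at 1 x 8 µm resolution with 488 nm excitation, served as the read-out for HeLa EGFP-705 cells incubated 2 days with test compound versus DMSO.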

A short description of assay [4]: qHTS Assay for Lipid Storage Modulators (AID 1519; calls by dose curve; as to activity change, negative = inhibition: % is scaled to controls: 0 for no effect and ±100 for the full control effect). The following applies: Drosophila S3 cells, BODIPY lipid droplet/cell ratio, laser cytometry, cells loaded with oleic acid. In short, it runs like this: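 Cells seeded at 5,000 per well were treated with compounds over a concentration series and loaded with oleic acid (400 uM, as added). Lipid droplet fluorescence (488 nm excitation, 500-530 nm channel) was read by laser-scanning cytometry and normalized to 20 uM Triacsin C.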

For assay [5], the target named is ATP-dependent 6-phosphofructokinase (Trypanosoma brucei brucei) (UniProt O15648). Kind of assay: qHTS Assay to Find Inhibitors of T. brucei phosphofructokinase: hit validation (AID 492961).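 Also: luminescence reports ADP formed as PFK phosphorylates fructose-6-phosphate with ATP; % is scaled to controls: 0 for no effect and ±100 for the full control effect.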 In short, it runs like this: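 PFK 1.25 nM, F6P 0.5 mM, ATP 0.1 mM, MgCl2 5 mM, 0.1 M TEA pH 8.0, Tween20 0.01%, BSA 0.1%; 45 min RT. ADP-Glo two-step detection, luminescence. qHTS titration; curve fitting with curve-class categorization.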
Sequence of ATP-dependent 6-phosphofructokinase (Trypanosoma brucei brucei) (O15648 whole entry, looked up): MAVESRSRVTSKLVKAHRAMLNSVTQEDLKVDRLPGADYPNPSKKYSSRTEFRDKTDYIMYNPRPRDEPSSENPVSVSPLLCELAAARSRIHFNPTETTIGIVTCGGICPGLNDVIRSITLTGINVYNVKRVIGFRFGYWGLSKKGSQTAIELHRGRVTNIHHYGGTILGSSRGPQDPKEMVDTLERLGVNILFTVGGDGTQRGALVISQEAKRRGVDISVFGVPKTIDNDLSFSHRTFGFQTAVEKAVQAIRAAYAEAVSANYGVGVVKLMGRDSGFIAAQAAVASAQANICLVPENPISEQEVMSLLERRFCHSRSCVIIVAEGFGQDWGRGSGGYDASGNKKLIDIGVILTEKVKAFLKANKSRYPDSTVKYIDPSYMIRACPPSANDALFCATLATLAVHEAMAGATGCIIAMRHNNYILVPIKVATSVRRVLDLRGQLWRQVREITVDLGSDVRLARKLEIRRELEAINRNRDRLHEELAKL
(In general: In qHTS, concentration-response curves come from the screen itself.)

Assay [6] has as its target Luciferin 4-monooxygenase (Photinus pyralis) (UniProt P08659). Description: Biochemical firefly luciferase enzyme assay for NPC (AID 624030).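 Also: purified P. pyralis luciferase at 10 nM with luciferin and ATP substrate; 0% = DMSO and -100% = full luciferase inhibition by PTC124 control; nearly all actives have a fitted effect of over 70% in size.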 The essentials: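 Counter-screen for direct inhibition of the luciferase enzyme by approved-drug library compounds, run at 10 nM enzyme in 50 mM Tris acetate (final). Luminescence was read within 5 min of enzyme-buffer addition and normalized to PTC124 versus DMSO (0%).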

Assay [7] in a line: qHTS profiling for inhibitors of Plasmodium falciparum proliferation (AID 504749).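 Also: 0% = DMSO vehicle and full inhibition = artemisinin control; nearly all actives have a fitted effect of over 60% in size.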 The following applies: P. falciparum in erythrocytes, SYBR Green DNA, 72 h. The essentials: (§1)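 Parasite proliferation within erythrocytes, 72 h exposure. Endpoint: SYBR Green I fluorescence after overnight lysis at room temperature. Controls: 0.29 uM artemisinin, DMSO.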
In the next assay the test system is AS120. The description is as above. The following applies: P. falciparum in erythrocytes, SYBR Green DNA, 72 h; series mostly up to 28.7 µM. The essentials: as §1
In the next assay the test system is ATS189. Described as above. The note with it: P. falciparum in erythrocytes, SYBR Green DNA, 72 h; series mostly up to 28.7 µM. The essentials:
as §1

A further assay relates to CP247. The assay is described as above. The following applies: P. falciparum in erythrocytes, SYBR Green DNA, 72 h; series mostly up to 28.7 µM. The essentials:
as §1

For a further assay, the system named is CP269. Described as above. The following applies: P. falciparum in erythrocytes, SYBR Green DNA, 72 h; series mostly up to 28.7 µM. The essentials: as §1
The test system of the next assay is ECU. Described as above. The note with it: P. falciparum in erythrocytes, SYBR Green DNA, 72 h; series mostly up to 28.7 µM. In short, it runs like this:
as §1

Another assay relates to TAB109. Described as above. The following applies: P. falciparum in erythrocytes, SYBR Green DNA, 72 h; series mostly up to 12.8 µM. The essentials: as §1
For assay [8], the target named is Ubiquitin carboxyl-terminal hydrolase 1 (Homo sapiens) (UniProt O94782). Kind of assay: Inhibitors of USP1/UAF1: Pilot qHTS (AID 504865). Also: nearly all actives have a fitted effect of over 35% in size. Also: potency is read from the fitted curve at half-maximal effect.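 As to activity change, negative = inhibition: rhodamine fluorescence freed from ubiquitin-rhodamine substrate followed over time; top concentration of the series differs between compounds; % is scaled to controls: 0 for no effect and ±100 for the full control effect.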 In short, it runs like this: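 In 50mM HEPES pH 7.8 containing 0.5mM EDTA, 1mM TCEP, 0.1 mg/ml BSA and 0.01% Tween-20, 1nM USP1/UAF1 is exposed to compound for 15 min, then Ub-Rho (150nM final) is added and fluorescence is read over time.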
Sequence of Ubiquitin carboxyl-terminal hydrolase 1 (Homo sapiens) (O94782 whole entry, looked up): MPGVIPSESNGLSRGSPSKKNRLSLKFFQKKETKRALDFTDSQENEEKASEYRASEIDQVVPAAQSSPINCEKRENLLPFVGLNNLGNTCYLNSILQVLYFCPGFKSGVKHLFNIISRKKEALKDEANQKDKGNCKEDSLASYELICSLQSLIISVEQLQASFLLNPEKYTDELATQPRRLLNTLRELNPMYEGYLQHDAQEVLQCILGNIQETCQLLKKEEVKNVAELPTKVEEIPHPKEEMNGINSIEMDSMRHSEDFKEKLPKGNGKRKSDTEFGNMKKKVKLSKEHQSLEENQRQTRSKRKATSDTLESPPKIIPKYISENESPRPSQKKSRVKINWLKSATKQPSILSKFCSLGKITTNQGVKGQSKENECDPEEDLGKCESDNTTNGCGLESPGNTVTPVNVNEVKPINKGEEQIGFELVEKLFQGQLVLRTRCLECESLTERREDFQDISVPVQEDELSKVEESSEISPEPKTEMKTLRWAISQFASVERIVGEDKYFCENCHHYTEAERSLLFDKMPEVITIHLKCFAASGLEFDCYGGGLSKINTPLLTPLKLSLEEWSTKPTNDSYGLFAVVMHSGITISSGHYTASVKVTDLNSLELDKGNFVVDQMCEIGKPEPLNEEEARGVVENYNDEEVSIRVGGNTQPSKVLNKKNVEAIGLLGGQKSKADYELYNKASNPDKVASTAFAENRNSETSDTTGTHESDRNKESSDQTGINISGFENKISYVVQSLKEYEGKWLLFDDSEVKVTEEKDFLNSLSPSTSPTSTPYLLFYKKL

The target of assay [9] is Glucocorticoid receptor (Homo sapiens) (UniProt P04150). Kind of assay: GR-GFP Redistribution (AID 450;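 active = compounds whose dose series gives a full or clear partial fitted curve of increased nuclear translocation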; also: potency is read from the fitted curve at half-maximal effect). The following applies: U2OS GR-GFP nuclear translocation, laser cytometry, 2 h.
Sequence of Glucocorticoid receptor (Homo sapiens) (P04150 whole entry, looked up, the tested form may be a part): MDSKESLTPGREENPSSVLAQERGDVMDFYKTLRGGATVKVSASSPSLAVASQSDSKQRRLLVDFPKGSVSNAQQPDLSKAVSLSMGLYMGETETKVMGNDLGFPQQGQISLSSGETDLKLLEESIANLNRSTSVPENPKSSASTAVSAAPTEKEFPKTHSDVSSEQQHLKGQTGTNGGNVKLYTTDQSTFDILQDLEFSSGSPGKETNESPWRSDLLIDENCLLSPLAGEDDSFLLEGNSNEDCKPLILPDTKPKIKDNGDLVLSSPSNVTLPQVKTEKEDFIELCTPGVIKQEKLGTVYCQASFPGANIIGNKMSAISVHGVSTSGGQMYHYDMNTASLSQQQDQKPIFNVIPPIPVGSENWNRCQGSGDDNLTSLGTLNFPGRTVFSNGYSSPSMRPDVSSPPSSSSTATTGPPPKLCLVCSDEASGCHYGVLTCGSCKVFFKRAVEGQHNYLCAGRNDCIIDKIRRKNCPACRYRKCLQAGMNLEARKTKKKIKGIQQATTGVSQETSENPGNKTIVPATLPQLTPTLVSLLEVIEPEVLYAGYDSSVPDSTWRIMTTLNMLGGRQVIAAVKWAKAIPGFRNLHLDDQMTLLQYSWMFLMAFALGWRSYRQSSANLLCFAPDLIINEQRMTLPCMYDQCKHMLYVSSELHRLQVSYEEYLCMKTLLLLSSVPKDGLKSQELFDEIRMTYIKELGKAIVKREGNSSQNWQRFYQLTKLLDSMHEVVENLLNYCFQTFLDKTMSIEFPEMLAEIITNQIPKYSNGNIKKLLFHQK
The target in assay [10] is Mitogen-activated protein kinase 10 (Mus musculus) (UniProt Q61831). Description: JNK3 AlphaScreen Assay (AID 530; active = well fitted curve in either direction with a large enough effect, not every such curve was filed as active;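 also: kinase came from lysate of stimulated human HepG2 cells; signal reports phosphorylation of biotinylated GST-cJun 1-79 at Ser73 with 10 µM ATP; % is scaled to controls: 0 for no effect and ±100 for the full control effect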). The essentials:
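Inhibitors reduce antibody binding to phosphorylated biotin-cJun, lowering AlphaScreen luminescence. Lysates from HepG2 cells pre-activated by IL-1beta plus TNF-alpha supplied JNK3; compounds were titrated.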
Background: In Alpha technology, singlet oxygen from a donor bead excites a nearby acceptor bead.

Assay [11] concerns the target Cytochrome P450 1A2 (Homo sapiens) (UniProt P05177). Description: p450-cyp1a2 (AID 410; calls by dose curve; also: potency is read from the fitted curve at half-maximal effect;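 as to activity change, negative = inhibition: -100% = full effect of reference inhibitor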). In short, it runs like this: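 Luminescent readout of luciferin formed from Luciferin-ME by human CYP1A2; data normalized against complete inhibition by 57 uM furafylline. Enzyme 20nM, substrate 100uM at Km, 100mM KPO4 buffer, 60 min reaction at room temperature.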
Assay [12] addresses Glucocorticoid receptor (Homo sapiens) (UniProt P04150). Description: GR-EFC Redistribution (AID 451; calls by dose curve; also: potency is read from the fitted curve at half-maximal effect). The note with it: CHO-K1 GR-EFC translocation, beta-gal luminescence, 2 h. In short, it runs like this:
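CHO-K1 cells stably expressing nuclear-localized β-gal enzyme acceptor and GR fused C-terminally to the enzyme donor fragment; ligand-driven nuclear translocation restores β-gal by complementation. Compounds titrated up to 46 uM final, 2 h at 37 °C; luminescence read.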

For assay [13], the target named is DNA dC->dU-editing enzyme APOBEC-3G (Homo sapiens) (UniProt Q9HC16). Description: qHTS for inhibitors of Vif-A3G interactions: Validation (AID 588379). Also: 0% is about no effect. In short, it runs like this:
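HeLa cells stably expressing Vif and A3G-eYFP, 700 cells/well, incubated overnight at 37 deg C, then exposed to compound overnight at 37 deg C. Inhibition of Vif-mediated degradation read as increased yellow fluorescence (Ex 488/Em 500-530) by laser-scanning cytometry.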

The mark [14] stands for this setting: measured here: cell count channel max response.
[15] abbreviates: measured here: lipid channel max response.
The mark [16] stands for this setting: at 28.7 µM (top of the series), parasite line A.
Where [17] appears, read: at 28.7 µM (top of the series), parasite line B.

Sequence of Cytochrome P450 1A2 (Homo sapiens) (P05177 whole entry, looked up): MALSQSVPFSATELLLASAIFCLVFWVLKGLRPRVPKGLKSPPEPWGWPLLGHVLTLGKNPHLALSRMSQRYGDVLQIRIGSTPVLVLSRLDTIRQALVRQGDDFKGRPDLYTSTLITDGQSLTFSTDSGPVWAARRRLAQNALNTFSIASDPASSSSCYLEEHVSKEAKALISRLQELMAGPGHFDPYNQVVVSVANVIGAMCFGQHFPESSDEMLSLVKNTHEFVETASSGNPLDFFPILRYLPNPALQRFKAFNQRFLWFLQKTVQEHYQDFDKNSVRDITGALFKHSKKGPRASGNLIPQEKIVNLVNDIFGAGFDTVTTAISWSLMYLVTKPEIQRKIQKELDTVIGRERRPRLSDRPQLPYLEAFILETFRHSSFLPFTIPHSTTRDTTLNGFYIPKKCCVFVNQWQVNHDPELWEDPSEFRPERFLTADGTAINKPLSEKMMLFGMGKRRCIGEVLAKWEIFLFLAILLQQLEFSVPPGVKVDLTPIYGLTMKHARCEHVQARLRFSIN
Sequence of Luciferin 4-monooxygenase (Photinus pyralis) (P08659 whole entry, looked up): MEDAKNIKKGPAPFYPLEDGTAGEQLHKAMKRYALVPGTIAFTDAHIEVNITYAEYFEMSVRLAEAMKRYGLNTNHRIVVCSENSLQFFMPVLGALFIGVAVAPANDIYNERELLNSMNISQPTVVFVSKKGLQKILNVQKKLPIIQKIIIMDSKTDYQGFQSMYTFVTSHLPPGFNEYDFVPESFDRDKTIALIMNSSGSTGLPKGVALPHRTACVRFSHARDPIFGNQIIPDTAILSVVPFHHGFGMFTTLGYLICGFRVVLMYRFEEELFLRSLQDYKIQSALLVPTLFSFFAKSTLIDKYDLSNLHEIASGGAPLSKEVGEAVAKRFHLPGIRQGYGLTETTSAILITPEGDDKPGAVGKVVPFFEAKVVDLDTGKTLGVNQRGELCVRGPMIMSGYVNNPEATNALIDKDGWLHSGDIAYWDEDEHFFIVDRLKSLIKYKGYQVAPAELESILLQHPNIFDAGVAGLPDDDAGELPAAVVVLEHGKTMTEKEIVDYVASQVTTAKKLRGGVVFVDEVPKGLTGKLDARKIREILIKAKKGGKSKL
Sequence of DNA dC->dU-editing enzyme APOBEC-3G (Homo sapiens) (Q9HC16 whole entry, looked up): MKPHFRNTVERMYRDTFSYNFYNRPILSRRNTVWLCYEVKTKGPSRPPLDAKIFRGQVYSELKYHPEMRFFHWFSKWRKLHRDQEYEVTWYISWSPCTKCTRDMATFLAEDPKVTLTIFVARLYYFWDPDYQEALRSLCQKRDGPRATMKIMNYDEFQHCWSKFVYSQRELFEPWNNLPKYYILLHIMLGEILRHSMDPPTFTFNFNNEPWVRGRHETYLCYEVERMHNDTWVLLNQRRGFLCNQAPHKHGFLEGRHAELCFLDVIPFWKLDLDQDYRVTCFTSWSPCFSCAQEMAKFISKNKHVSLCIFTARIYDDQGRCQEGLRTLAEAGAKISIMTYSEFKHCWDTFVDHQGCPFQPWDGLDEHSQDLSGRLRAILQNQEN

For the compound `CNc1ccc(C(=O)CC(O)CCC(C)C2OC(=O)CC(O)CC(=O)CC(O)CC(O)CC(O)CC(O)CC3(O)CC(O)C(C(=O)OC)C(CC(O[C@@H]4OC(C)C(O)C(N)C4O)/C=C/C=C/C=C/C=C/C=C/C=C/C=C/C2C)O3)cc1` (some centres undefined), the Potency entry (in [1]; in [2]; in assay [3]; in [5]; in assay [6]; with AS120) was “inactive” in each case. In addition, the Potency entry with ATS189, in the assay with CP247, with CP269, in the assay on ECU and in the assay with TAB109 was “inactive” in each case. Besides, the activity change, negative = inhibition in [4] (at 57.5 µM (top of the series)) was 9.29% (inactive). For the same compound, the max response came out at 14.1% in assay [4] (setting [14]) and 27.6% in assay [4] (setting [15]). Moreover, the results for the activity, negative = inhibition in assay [7] (setting [16]) and in assay [7] (setting [17]) were 6.26% (inactive) and 3.77% (inactive), respectively.
As for `CC(CCC(=O)O)C1CCC2C3CC[C@H]4CC(O)CC[C@@]4(C)C3CC[C@@]12C` (some centres undefined), the activity change, negative = inhibition in assay [4] (at 57.5 µM (top of the series)) was -0.0455% (inactive). Also, the max response in [4] (setting [14]) is 5.89%; in assay [4] (setting [15]), 10.6%. The Potency in [8] was 79.4 µM (active).
With `CC(=O)O[C@H]1C[C@@H](O[C@@H]2[C@H](C)O[C@H](O[C@@H]3[C@H](C)O[C@H](O[C@@H]4CC[C@@]5(C)[C@@H](CC[C@]6(C)[C@]5(C)C[C@H](O)[C@]5(C)[C@@H](C7=CC(=O)OC7)CC[C@@]56O)C4)C[C@@H]3O)C[C@@H]2O)O[C@@H](C)[C@H]1O[C@H]1O[C@@H](CO)[C@@H](O)[C@@H](O)[C@@H]1O`, the Potency in assay [9] was > 20.6 µM (inactive). The call in [10] was inactive. In assay [4] (at 25.7 µM (top of the series)), the activity change, negative = inhibition was -1.77% (inactive). In addition, the max response is -6.91% in assay [4] (setting [14]) and -8.38% in assay [4] (setting [15]). Also, the Potency entry in [8] is “inactive”.
For `COc1cc(N)c(Cl)cc1C(=O)N[C@@H]1CN2CCC1CC2`, the Potency result (in assay [11]; in [5]; in assay [6]; in the assay with AS120; in the assay on ATS189; in the assay on CP247) was “inactive” each time. Also, the Potency entry with CP269, in the assay with ECU and with TAB109 was “inactive” each time. For the same compound, the Potency in assay [9] and in assay [12] was > 46 µM (inactive) throughout. The activity change, negative = inhibition in assay [4] (at 57.5 µM (top of the series)) was 7.47% (inactive). Also, the max response worked out at 3.73% in assay [4] (setting [14]) and 7.11% in [4] (setting [15]). In assay [13], the compound was classed as inactive. The figures for the activity, negative = inhibition in assay [7] (setting [16]) and in assay [7] (setting [17]) were -0.396% (inactive) and 5.5% (inactive), respectively.
Turning to `C[C@@]12CC[C@H](O)C[C@@H]1CC[C@H]1[C@@H]2C[C@@H](O)[C@]2(C)[C@@H](C3=CC(=O)OC3)CC[C@]12O`, the Potency entry in assay [11] and in assay [8] was “inactive” throughout. For the same compound, the Potency in [9] and in [12] was > 20.6 µM (inactive) in each case. Further, the compound was called inactive in [10]. In assay [4] (at 25.7 µM (top of the series)), the activity change, negative = inhibition is -4.23% (inactive). Also, the max response in [4] (setting [14]) is -5.31%; in assay [4] (setting [15]), -9.41%.
Take `c1cncc([C@H]2CCCCN2)c1`: the Potency in assay [11] is 0.1 µM (active); in assay [9], > 46 µM (inactive); in assay [12], > 46 µM (inactive). Also, the call in assay [10] and in assay [13] was inactive. Also, the Potency entry in [1] was “inactive”. Further, the activity change, negative = inhibition in assay [4] (at 57.5 µM (top of the series)) was 0.698% (inactive). Besides, the max response came to 18.4% in [4] (setting [14]) and 19.6% in assay [4] (setting [15]).
As for `C[C@@H]1O[C@H](O[C@@H]2C=C3CC[C@H]4[C@@H](CC[C@]5(C)[C@@H](c6ccc(=O)oc6)CC[C@]45O)[C@@]3(C)CC2)[C@@H](O)[C@H](O)[C@@H]1O`, the Potency entry (in assay [11]; in assay [5]; in assay [6]; in the assay with AS120; in the assay with ATS189; in the assay on CP247) was “inactive” each time. The Potency entry with CP269, with ECU and with TAB109 was “inactive” in each case. In addition, the Potency in [9] and in assay [12] was > 20.6 µM (inactive) throughout. For the same compound, the compound was called inactive in assay [10]. Further, the activity change, negative = inhibition in assay [4] (at 25.7 µM (top of the series)) was -8.45% (inactive). Further, the figures for the max response in [4] (setting [14]) and in assay [4] (setting [15]) were -11.6% and -25.4%, respectively. For the same compound, the activity, negative = inhibition in assay [7] (at 12.8 µM (top of the series), parasite line A) is -2.59% (inactive); in [7] (at 12.8 µM (top of the series), parasite line B) it was -11.4% (inactive).
Turning to `COC(=O)NC(=S)Nc1ccccc1NC(=S)NC(=O)OC`, the call in assay [10] was inactive. Further, the Potency entry in [1], in assay [3] and in assay [8] was “inactive” each time. Moreover, in assay [4] (at 57.5 µM (top of the series)), the activity change, negative = inhibition is 3.23% (inactive). The results for the max response in assay [4] (setting [14]) and in [4] (setting [15]) were 8.02% and 10.3%, respectively.
